In the supplement of paper PMC10849652:
About 8,800 targets were measured; listed, in parts, are those with a hit and a random draw of the rest. About 0.5% of all pairs of compound and target were hits.

Key:
Assay in all cases: log2 fold change, soluble protein after heating vs DMSO (PISA); higher = thermal stabilisation; K562 lysate, 10 uM; active = over 0.2 and 3.5 SD of the protein, either way, in both replicates (recomputed)
erlotinib = compound: C#Cc1cccc(Nc2ncnc3cc(OCCOC)c(OCCOC)cc23)c1 [erlotinib]
Method in brief: (§1)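 The values are log-two fold changes in thermal stability compared with solvent controls and come from duplicates. They were obtained by TMTpro 16plex LC-MS/MS, with channel sums equalised, on the supernatant after 21,000xg for 90 min. That supernatant came from crude K562 extract at 1 mg/mL protein treated with 10 μM compound for 30 min, heated for 3 min across 48°C-58°C, pooled and brought to 0.5% NP-40 at 4°C.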

[1] = compound: C/C(=N\NC(=O)C1=CC(=CC=C1)S(=O)(=O)N2CCOCC2)/C3=C(C=CC(=C3)Cl)O
Method in brief: as §1

[2] = compound: C1=CC(=CC=C1C2=NC3=C(N2)C=C(C=C3)C(=O)N)OC4=CC=C(C=C4)Cl
Method in brief: as §1

[3] = compound: C1=CC2=C(C=CC(=C2)/C=C\3/C(=O)NC(=NCC4=CC=CS4)S3)N=C1
Method in brief: as §1

[4] = compound: C1=CC2=NC=CN=C2C=C1/C=C/3\C(=O)NC(=O)S3
Method in brief: as §1

[5] = compound: C1=CC=C(C=C1)C2=NC(=C(N2)C3=CC=NC=C3)C4=CC(=C(C=C4)Cl)O
Method in brief: as §1

[6] = compound: C1=CC=C2C(=C1)C3=NNC4=CC=CC(=C43)C2=O
Method in brief: as §1

[7] = compound: C1CCN(C1)C(=O)NC2=CC=CC(=C2)NC3=NC=C(C(=N3)NCCC4=CN=CN4)Br
Method in brief: as §1

[8] = compound: C1CN(CCC1(CC2=CC=C(C=C2)Cl)N)C3=NC=NC4=C3C=CN4
Method in brief: as §1

IRAK-1-4 Inhibitor I = compound: C1COCCN1CCN2C3=CC=CC=C3N=C2NC(=O)C4=CC(=CC=C4)[N+](=O)[O-] [IRAK-1-4 Inhibitor I]
Method in brief: as §1

ibrutinib = compound: C=CC(=O)N1CCC[C@@H](n2nc(-c3ccc(Oc4ccccc4)cc3)c3c(N)ncnc32)C1 [ibrutinib]
Method in brief: as §1

[9] = compound: CC(=O)c1cnc2ccc(-c3cc(Cl)c(O)c(Cl)c3)nc2c1N[C@H]1CC[C@H](CN(C)C)CC1
Method in brief: as §1

ralimetinib = compound: CC(C)(C)Cn1c(N)nc2ccc(-c3[nH]c(C(C)(C)C)nc3-c3ccc(F)cc3)nc21 [ralimetinib]
Method in brief: as §1

[10] = compound: CC(C)(O)CC(=O)NCCn1ccc2ncnc(Nc3ccc(Oc4cccc(C(F)(F)F)c4)c(Cl)c3)c21
Method in brief: as §1

[11] = compound: CC(C)C1=C2N=C(C=C(N2N=C1)NCC3=CC=CC=C3)NCCCCCCN
Method in brief: as §1

[12] = compound: CC1=C(C(CC(=O)N1)C2=CC=C(C=C2)C(F)(F)F)C(=O)NC3=C(C=C4C(=C3)C=NN4)F
Method in brief: as §1

[13] = compound: CC1=C(C2=C(C=C1)C(=O)C3=CC=CC=C3N2CCCN)C
Method in brief: as §1

[14] = compound: CC1=C(C=C(C=C1)NC(=O)C2=CC(=CC=C2)C(C)(C)C#N)NC3=CC4=C(C=C3)N=CN(C4=O)C
Method in brief: as §1

[15] = compound: CC1=C(C=C(C=C1)NC(=O)C2=CC(=CC=C2)N(C)C)NC(=O)C3=CC=C(C=C3)O
Method in brief: as §1

[16] = compound: CC1=CC=C(C=C1)SC2=C3C=C(SC3=CN=C2)C(=O)N
Method in brief: as §1

Measured: log2 fold change

EPN2 (UniProt O95208)
Sequence of UniProt O95208 (O95208 whole entry, looked up): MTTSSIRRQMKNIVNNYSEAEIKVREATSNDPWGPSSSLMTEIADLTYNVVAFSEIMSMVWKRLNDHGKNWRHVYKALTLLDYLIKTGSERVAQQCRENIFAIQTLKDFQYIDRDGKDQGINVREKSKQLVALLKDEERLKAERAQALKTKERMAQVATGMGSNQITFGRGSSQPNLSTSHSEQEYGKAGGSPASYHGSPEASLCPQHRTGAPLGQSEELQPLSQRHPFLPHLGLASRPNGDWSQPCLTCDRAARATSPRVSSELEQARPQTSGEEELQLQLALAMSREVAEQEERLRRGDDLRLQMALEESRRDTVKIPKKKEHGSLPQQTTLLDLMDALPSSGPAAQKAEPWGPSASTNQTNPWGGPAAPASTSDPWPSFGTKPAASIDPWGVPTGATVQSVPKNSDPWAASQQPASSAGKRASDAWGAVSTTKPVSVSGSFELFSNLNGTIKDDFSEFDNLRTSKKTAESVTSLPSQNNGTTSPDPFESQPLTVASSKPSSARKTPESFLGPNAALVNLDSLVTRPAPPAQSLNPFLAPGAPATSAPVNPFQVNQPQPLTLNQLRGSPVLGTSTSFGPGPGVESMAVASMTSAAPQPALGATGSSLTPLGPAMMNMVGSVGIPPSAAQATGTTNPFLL
inactive: erlotinib 0.054 | [1] -0.08 | [2] -0.001 | [3] -0.011 | [4] -0.059 | [5] -0.039 | [6] 0.003 | [7] -0.003 | [8] 0.007 | IRAK-1-4 Inhibitor I -0.005 | ibrutinib -0.01 | [9] -0.016 | ralimetinib 0.075 | [10] -0.004 | [11] -0.058 | [12] 0.009 | [13] -0.024 | [14] 0.001 | [15] 0.017 | [16] -0.009

EMC7 (UniProt Q9NPA0)
Sequence of UniProt Q9NPA0 (Q9NPA0 whole entry, looked up): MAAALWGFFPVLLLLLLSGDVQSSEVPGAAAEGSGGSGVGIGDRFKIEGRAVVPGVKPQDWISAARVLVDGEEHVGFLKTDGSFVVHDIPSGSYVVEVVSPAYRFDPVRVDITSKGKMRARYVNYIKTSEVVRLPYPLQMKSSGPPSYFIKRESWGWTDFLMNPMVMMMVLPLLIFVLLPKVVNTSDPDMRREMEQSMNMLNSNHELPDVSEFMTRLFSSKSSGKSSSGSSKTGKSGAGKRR
inactive: erlotinib 0.023 | [1] -0.011 | [2] -0.009 | [3] -0.02 | [4] -0.044 | [5] -0.011 | [6] -0.052 | [7] -0.002 | [8] 0.011 | IRAK-1-4 Inhibitor I 0.02 | ibrutinib -0.033 | [9] -0.001 | ralimetinib 0.008 | [10] -0.003 | [11] 0.013 | [12] -0.012 | [13] 0.024 | [14] 0.015 | [15] -0.006 | [16] -0.032

ERI1 (UniProt Q8IV48)
Sequence of UniProt Q8IV48 (Q8IV48 whole entry, looked up): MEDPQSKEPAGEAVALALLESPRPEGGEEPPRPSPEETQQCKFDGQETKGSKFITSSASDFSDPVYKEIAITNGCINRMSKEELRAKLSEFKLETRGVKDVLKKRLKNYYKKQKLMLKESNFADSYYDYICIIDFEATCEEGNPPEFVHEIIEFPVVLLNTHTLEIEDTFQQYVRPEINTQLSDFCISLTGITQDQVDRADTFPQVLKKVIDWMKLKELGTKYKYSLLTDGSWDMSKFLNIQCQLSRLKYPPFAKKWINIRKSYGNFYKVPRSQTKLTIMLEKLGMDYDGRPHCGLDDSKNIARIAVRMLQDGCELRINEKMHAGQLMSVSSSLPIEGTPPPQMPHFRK
inactive: erlotinib -0.015 | [1] 0.073 | [2] -0.009 | [3] 0.019 | [4] -0.028 | [5] 0.134 | [6] -0.03 | [7] -0.009 | [8] -0.036 | IRAK-1-4 Inhibitor I -0.111 | ibrutinib -0.037 | [9] 0.022 | ralimetinib -0.035 | [10] 0.085 | [11] 0.084 | [12] -0.05 | [13] 0 | [14] -0.033 | [15] 0.411 | [16] 0.012

FLAD1 (UniProt Q8NFF5)
inactive: erlotinib 0.001 | [1] -0.108 | [2] -0.047 | [3] -0.054 | [4] -0.035 | [5] 0.012 | [6] 0.045 | [7] -0.028 | [8] -0.027 | IRAK-1-4 Inhibitor I 0.001 | ibrutinib -0.011 | [9] 0.002 | ralimetinib 0.016 | [10] -0.014 | [11] -0.072 | [12] -0.004 | [13] -0.026 | [14] 0.002 | [15] 0.011 | [16] 0.015

FIG4 (UniProt Q92562)
inactive: erlotinib 0.032 | [1] -0.032 | [2] -0.029 | [3] 0 | [4] 0.007 | [5] 0.064 | [6] 0.02 | [7] 0.061 | [8] -0.053 | IRAK-1-4 Inhibitor I 0.003 | ibrutinib 0.14 | [9] -0.07 | ralimetinib -0.01 | [10] -0.115 | [11] -0.012 | [12] -0.248 | [13] 0.029 | [14] -0.093 | [15] -0.085 | [16] 0.012

FNTB (UniProt P49356)
inactive: erlotinib -0.03 | [1] -0.038 | [2] 0.011 | [3] 0.013 | [4] -0.034 | [5] -0.005 | [6] -0.02 | [7] 0.028 | [8] -0.022 | IRAK-1-4 Inhibitor I -0.006 | ibrutinib -0.018 | [9] 0.005 | ralimetinib 0.03 | [10] -0.013 | [11] -0.022 | [12] -0.036 | [13] -0.026 | [14] -0.011 | [15] 0.038 | [16] -0.013

EGLN1 (UniProt Q9GZT9)
Sequence of UniProt Q9GZT9 (Q9GZT9 whole entry, looked up): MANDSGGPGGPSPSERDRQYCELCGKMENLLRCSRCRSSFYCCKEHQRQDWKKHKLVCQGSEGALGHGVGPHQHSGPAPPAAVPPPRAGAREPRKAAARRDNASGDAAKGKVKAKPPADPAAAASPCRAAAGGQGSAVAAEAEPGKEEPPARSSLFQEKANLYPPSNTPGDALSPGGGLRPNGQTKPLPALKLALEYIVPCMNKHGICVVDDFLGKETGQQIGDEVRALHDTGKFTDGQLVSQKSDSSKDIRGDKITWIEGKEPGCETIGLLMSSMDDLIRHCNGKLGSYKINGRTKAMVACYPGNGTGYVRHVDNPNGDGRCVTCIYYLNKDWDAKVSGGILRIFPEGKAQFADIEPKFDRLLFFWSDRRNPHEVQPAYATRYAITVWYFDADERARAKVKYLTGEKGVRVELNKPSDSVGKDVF
inactive: erlotinib 0.006 | [1] 0.016 | [2] 0.034 | [3] 0.028 | [4] -0.027 | [5] 0.006 | [6] -0.005 | [7] 0.015 | [8] -0.019 | IRAK-1-4 Inhibitor I -0.021 | ibrutinib -0.041 | [9] 0.007 | ralimetinib 0.01 | [10] 0.072 | [11] 0.029 | [12] 0.013 | [13] -0.029 | [14] 0.013 | [15] 0.029 | [16] 0.038

ESRRA (UniProt P11474)
Sequence of UniProt P11474 (P11474 whole entry, looked up): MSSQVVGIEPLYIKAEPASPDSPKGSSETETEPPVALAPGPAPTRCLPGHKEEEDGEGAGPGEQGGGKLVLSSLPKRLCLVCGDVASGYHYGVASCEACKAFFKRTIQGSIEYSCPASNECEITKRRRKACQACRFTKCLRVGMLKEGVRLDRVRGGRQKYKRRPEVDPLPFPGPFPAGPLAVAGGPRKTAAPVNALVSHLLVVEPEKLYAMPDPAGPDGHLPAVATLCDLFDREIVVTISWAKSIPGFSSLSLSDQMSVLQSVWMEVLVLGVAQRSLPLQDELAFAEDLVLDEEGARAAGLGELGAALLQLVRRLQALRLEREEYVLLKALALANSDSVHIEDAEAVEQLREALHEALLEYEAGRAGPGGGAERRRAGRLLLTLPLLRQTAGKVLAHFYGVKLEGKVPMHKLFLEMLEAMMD
inactive: erlotinib 0.065 | [1] 0.171 | [2] -0.037 | [3] 0.06 | [4] -0.131 | [5] -0.033 | [6] -0.112 | [7] -0.018 | [8] 0.2 | IRAK-1-4 Inhibitor I 0.029 | [9] 0.045 | ralimetinib 0.043 | [10] -0.023 | [11] 0 | [12] -0.007 | [13] -0.075 | [14] 0.067 | [15] -0.009 | [16] 0.089
active: ibrutinib -0.408

EPB41 (UniProt P11171)
Sequence of UniProt P11171 (P11171 whole entry, looked up): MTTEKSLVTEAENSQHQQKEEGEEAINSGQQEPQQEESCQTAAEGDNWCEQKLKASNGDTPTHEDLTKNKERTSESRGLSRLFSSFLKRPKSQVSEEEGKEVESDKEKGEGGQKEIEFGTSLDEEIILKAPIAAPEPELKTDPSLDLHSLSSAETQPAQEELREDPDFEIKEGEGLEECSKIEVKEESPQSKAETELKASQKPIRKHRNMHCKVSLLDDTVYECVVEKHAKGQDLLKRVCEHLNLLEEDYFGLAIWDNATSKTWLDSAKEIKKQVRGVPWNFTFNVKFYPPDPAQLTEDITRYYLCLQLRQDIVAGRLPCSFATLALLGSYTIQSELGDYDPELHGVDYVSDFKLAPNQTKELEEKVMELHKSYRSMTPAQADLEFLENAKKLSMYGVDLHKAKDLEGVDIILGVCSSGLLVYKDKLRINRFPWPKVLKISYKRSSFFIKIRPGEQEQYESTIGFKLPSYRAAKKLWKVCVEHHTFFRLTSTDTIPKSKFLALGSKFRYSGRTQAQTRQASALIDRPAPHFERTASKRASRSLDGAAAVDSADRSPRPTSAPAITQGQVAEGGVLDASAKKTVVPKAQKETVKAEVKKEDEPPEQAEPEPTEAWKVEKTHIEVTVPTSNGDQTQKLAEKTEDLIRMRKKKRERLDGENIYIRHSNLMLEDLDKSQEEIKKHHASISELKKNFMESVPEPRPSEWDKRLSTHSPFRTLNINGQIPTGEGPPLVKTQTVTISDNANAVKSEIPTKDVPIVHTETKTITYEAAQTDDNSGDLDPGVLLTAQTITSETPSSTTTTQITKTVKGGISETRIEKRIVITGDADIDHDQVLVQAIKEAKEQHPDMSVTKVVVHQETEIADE
inactive: erlotinib -0.024 | [1] -0.021 | [2] -0.068 | [3] 0.006 | [4] -0.005 | [5] 0 | [6] 0.014 | [7] 0.004 | [8] 0.008 | IRAK-1-4 Inhibitor I -0.028 | ibrutinib 0.01 | [9] 0.026 | ralimetinib 0.009 | [10] 0.012 | [11] -0.003 | [12] -0.001 | [13] 0.018 | [14] -0.023 | [15] 0.01 | [16] 0.044

FYCO1 isoform 4 (UniProt Q9BQS8)
inactive: erlotinib 0.029 | [1] 0.026 | [2] 0.014 | [3] -0.01 | [4] -0.019 | [5] -0.006 | [6] -0.016 | [7] -0.013 | [8] 0.009 | IRAK-1-4 Inhibitor I 0 | ibrutinib -0.012 | [9] -0.015 | ralimetinib 0.021 | [10] -0.026 | [11] 0 | [12] 0.029 | [13] -0.019 | [14] -0.003 | [15] -0.028 | [16] 0

GIGYF2 (UniProt Q6Y7W6)
Sequence of UniProt Q6Y7W6 (Q6Y7W6 whole entry, looked up): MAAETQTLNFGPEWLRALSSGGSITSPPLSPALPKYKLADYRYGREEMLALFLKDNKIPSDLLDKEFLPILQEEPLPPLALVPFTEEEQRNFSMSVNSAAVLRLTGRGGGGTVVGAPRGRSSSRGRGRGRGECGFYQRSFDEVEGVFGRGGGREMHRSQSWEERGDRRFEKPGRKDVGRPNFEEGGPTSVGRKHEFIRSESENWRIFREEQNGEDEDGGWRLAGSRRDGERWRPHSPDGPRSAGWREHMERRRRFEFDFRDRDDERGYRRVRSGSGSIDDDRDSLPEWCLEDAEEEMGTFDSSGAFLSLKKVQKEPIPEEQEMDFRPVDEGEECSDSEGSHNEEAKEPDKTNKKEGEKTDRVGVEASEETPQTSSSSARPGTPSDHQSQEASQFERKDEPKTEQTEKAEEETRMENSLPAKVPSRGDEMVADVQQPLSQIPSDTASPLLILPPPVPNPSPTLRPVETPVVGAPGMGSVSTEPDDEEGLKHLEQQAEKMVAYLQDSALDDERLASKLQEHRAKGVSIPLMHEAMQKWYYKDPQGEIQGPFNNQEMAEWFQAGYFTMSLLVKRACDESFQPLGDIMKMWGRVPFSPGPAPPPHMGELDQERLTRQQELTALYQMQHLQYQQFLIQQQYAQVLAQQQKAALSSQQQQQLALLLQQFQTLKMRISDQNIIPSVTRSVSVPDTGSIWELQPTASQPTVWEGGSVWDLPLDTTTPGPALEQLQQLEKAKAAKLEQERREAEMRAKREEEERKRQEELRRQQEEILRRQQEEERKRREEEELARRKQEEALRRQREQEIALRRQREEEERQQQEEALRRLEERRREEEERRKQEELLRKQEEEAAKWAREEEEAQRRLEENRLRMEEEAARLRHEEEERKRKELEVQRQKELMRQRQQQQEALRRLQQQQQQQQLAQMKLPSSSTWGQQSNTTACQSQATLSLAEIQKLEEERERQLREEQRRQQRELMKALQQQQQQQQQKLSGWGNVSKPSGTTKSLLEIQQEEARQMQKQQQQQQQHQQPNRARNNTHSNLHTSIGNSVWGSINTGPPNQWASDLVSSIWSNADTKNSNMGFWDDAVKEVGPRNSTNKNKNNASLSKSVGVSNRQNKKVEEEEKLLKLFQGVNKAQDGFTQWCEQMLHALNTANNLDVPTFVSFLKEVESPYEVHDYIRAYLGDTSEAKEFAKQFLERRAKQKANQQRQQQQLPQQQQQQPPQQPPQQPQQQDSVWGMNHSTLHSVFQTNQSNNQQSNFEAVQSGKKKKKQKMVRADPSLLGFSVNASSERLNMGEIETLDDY
inactive: erlotinib -0.011 | [1] -0.033 | [2] -0.024 | [3] -0.016 | [4] 0.018 | [5] 0.005 | [6] -0.005 | [7] 0.006 | [8] -0.005 | IRAK-1-4 Inhibitor I 0.002 | ibrutinib -0.01 | [9] 0.004 | ralimetinib 0.014 | [10] -0.016 | [11] 0.029 | [12] -0.015 | [13] 0.01 | [14] 0.007 | [15] -0.006 | [16] 0.023

FUBP3 (UniProt Q96I24)
Sequence of UniProt Q96I24 (Q96I24 whole entry, looked up): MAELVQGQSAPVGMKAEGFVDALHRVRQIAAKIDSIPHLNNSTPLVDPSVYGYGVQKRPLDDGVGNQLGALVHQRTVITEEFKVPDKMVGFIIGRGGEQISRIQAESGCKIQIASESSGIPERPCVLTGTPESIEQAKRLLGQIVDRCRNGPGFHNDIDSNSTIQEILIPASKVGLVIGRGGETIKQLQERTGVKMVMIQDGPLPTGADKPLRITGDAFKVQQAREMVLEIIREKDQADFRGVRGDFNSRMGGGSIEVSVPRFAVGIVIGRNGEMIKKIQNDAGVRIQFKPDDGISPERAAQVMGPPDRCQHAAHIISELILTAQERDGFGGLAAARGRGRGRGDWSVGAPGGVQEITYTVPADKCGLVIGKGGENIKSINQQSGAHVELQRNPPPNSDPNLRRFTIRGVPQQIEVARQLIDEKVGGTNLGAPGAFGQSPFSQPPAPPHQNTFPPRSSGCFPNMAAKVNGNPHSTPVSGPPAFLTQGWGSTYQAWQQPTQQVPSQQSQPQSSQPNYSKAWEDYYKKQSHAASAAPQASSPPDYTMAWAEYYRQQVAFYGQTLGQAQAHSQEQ
inactive: erlotinib -0.023 | [1] 0.003 | [2] 0.04 | [3] 0.007 | [4] -0.009 | [5] -0.141 | [6] -0.033 | [7] -0.038 | [8] 0.003 | IRAK-1-4 Inhibitor I 0.023 | ibrutinib 0.024 | [9] 0.002 | ralimetinib 0.021 | [10] -0.051 | [11] 0.014 | [12] -0.018 | [13] 0.072 | [14] -0.149 | [15] -0.003 | [16] -0.018

EMP3 (UniProt P54852)
Sequence of UniProt P54852 (P54852 whole entry, looked up): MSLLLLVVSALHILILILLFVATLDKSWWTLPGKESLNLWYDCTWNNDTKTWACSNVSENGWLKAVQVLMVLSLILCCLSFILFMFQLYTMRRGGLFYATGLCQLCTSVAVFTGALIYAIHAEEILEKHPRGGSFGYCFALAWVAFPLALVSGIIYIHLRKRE
inactive: erlotinib 0.008 | [1] -0.015 | [2] 0.018 | [3] 0.017 | [4] 0.004 | [5] 0 | [6] 0.007 | [7] -0.002 | [8] 0.029 | IRAK-1-4 Inhibitor I 0.053 | ibrutinib 0.045 | [9] -0.012 | ralimetinib 0.088 | [10] -0.081 | [11] 0 | [12] 0.013 | [13] -0.003 | [14] 0.041 | [15] -0.036 | [16] -0.01

GART (UniProt P22102)
inactive: erlotinib -0.007 | [1] 0.022 | [2] -0.025 | [3] -0.013 | [4] 0.016 | [5] 0.015 | [6] -0.011 | [7] -0.001 | [8] -0.003 | IRAK-1-4 Inhibitor I 0.005 | ibrutinib 0.007 | [9] 0.009 | ralimetinib 0.01 | [10] 0.036 | [11] 0.013 | [12] -0.014 | [13] 0.009 | [14] -0.027 | [15] -0.006 | [16] 0.021

GAMT (UniProt Q14353)
inactive: erlotinib 0.018 | [1] -0.008 | [2] 0.033 | [3] -0.008 | [4] -0.01 | [5] -0.016 | [6] 0.036 | [7] 0.035 | [8] 0.066 | IRAK-1-4 Inhibitor I -0.001 | ibrutinib 0.029 | [9] -0.008 | ralimetinib 0.019 | [10] 0.013 | [11] -0.041 | [12] 0.071 | [13] -0.009 | [14] -0.003 | [15] -0.003 | [16] 0.005

EED, A0A5F9ZI63
inactive: erlotinib 0.019 | [1] 0.042 | [2] -0.033 | [3] 0.017 | [4] -0.019 | [5] -0.012 | [6] 0.003 | [7] 0.003 | [8] 0.023 | IRAK-1-4 Inhibitor I 0.021 | ibrutinib -0.026 | [9] -0.018 | ralimetinib 0.008 | [10] -0.039 | [11] -0.004 | [12] 0.036 | [13] -0.003 | [14] -0.016 | [15] 0.042 | [16] -0.008
